The nature of experiment [1]: Validation screen for small molecules that induce DNA re-replication in SW480 colon adenocarcinoma cells (AID 504364). A digest of the protocol: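 250 cells/well; compound pinned in; 48 hr, 37 C, 5% CO2; Hoechst added, 40 min; nuclear fluorescence imaged, 405 ex / 500-530 em; re-replication scored as increase in high-intensity nuclei.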
In experiment [2] the target is Peptidyl-prolyl cis-trans isomerase NIMA-interacting 1 (Homo sapiens) (UniProt Q13526). As to the kind of experiment: qHTS Validation Assay to Find Inhibitors of Pin1 (AID 504536; active = well fitted inhibition curve with a large enough effect in the polarisation, with a control signal flat, not every such curve was filed as active; the % refers to the polarisation). A digest of the protocol: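 Fluorescence polarization competition: compounds (titration) displace HiFluor-488-labeled Pin1-1b peptide from Pin1 (0.3 uM final) in pH 7.5 HEPES buffer with DTT, 10 min at room temperature; %Activity normalized to no-enzyme wells, curves fitted.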
In general terms: qHTS replaces the single test concentration by a dilution series.

The target in experiment [3] is Phosphoglycerate kinase, glycosomal (Trypanosoma brucei brucei) (UniProt P07378). As to the kind of experiment: qHTS Validation Assay to Find Inhibitors of Phosphoglycerate Kinase (AID 504547). The procedure, abridged:
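Substrate/PGK mix plus compound; reaction started with GAPDH (100nM final) to form 1,3-BPG; 60 min RT; Kinase-Glo Plus 10 min; luminescence. TEA 100mM pH 7.6, MgCl2 5mM, Tween-20 0.01%.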

Experiment [4] addresses phosphoglycerate mutase (Leishmania major) (UniProt Q4Q090). As to the kind of experiment: qHTS Validation Assay to Find Inhibitors of Phosphoglycerate Mutase (AID 504548). Also: series mostly up to about 58 µM. To be noted: Potency: inhibition qHTS. A digest of the protocol: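 Lm PGAM 1.25nM final; 100 mM TEA pH 7.6, 5 mM MgCl2, 0.01% Tween-20; 45 min RT; Kinase-GloPlus, 10 min; end-point luminescence. Enzyme-free wells as negative controls.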

Experiment [5] in a line: Inducers of the Endoplasmic Reticulum Stress Response (ERSR) in human glioma: Validation (AID 504836). The procedure, abridged:
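Stably transfected U87-MG human glioma cells carrying a GRP78-based luminescent sensor were seeded at 1000 cells/well, pin-dosed with compounds and incubated 16 h. Luciferase reagent was then added, and end-point luminescence was read after 10 min at room temperature.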

Experiment [6] has as its target Ubiquitin carboxyl-terminal hydrolase 1 (Homo sapiens) (UniProt O94782). The experiment is described as follows: Inhibitors of USP1/UAF1: Pilot qHTS (AID 504865).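 Also: rhodamine fluorescence freed from ubiquitin-rhodamine substrate followed over time; top concentration of the series differs between compounds; nearly all actives have a fitted effect of over 35% in size.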 A digest of the protocol:
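In 50mM HEPES pH 7.8 containing 0.5mM EDTA, 1mM TCEP, 0.1 mg/ml BSA and 0.01% Tween-20, 1nM USP1/UAF1 is exposed to compound for 15 min, then Ub-Rho (150nM final) is added and fluorescence is read over time.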

Experiment [7] can be described thus: qHTS for Inhibitors of ATXN expression: Validation (AID 588378). Also: nearly all actives have a fitted effect of over 75% in size. Also: potency is read from the fitted curve at half-maximal effect. A digest of the protocol: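 Compounds were pinned onto attached HEK293 cells carrying an ATXN2-firefly luciferase construct and incubated 24 hrs at 37 degrees C. Each well then received a fluorescent viability reagent followed by luciferase substrate for end-point luminescence.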
Experiment [8] can be described thus: qHTS for Inhibitors of ATXN expression: Validation of Cytotoxic Assay (AID 588349). The procedure, abridged: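 Read-out: ATP-based luminescence (CellTiter Glo) reflecting viability of HEK293 cells after 72 hr incubation at 37 degrees C with a concentration series of each compound.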
Experiment [9] deals with DNA dC->dU-editing enzyme APOBEC-3G (Homo sapiens) (UniProt Q9HC16). As to the kind of experiment: qHTS for inhibitors of Vif-A3G interactions: Validation (AID 588379). A digest of the protocol: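 HeLa cells stably expressing Vif and A3G-eYFP, 700 cells/well, incubated overnight at 37 deg C, then exposed to compound overnight at 37 deg C. Inhibition of Vif-mediated degradation read as increased yellow fluorescence (Ex 488/Em 500-530) by laser-scanning cytometry.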

The values that follow come from PubChem BioAssay (NCATS).

Unmarked numbers belong to inactive results. Inconclusive results are not listed. The source made the active and inactive calls. Unless noted, calls follow the shape of the dose curve; as a rule, active = well fitted curve in the direction sought with a large enough effect; inconclusive = small, poorly fitted or top-dose-only effect, or another doubt; inactive = no such curve, though single readings can be large; an effect the other way counts as inactive or inconclusive.

Phosphoglycerate kinase, glycosomal (Trypanosoma brucei brucei), sequence (P07378 whole entry, looked up): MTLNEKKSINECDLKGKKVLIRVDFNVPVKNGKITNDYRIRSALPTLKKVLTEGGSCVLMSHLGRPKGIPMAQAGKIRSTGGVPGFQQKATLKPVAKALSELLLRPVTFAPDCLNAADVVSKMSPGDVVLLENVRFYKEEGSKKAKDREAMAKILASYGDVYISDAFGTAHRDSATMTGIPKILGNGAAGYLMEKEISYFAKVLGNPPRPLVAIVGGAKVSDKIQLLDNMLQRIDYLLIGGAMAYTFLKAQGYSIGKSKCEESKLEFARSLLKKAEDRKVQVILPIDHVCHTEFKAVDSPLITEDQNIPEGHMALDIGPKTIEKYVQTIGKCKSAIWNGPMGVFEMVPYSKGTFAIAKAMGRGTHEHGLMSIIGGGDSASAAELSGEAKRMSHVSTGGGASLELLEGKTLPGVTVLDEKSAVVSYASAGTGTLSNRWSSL
Ubiquitin carboxyl-terminal hydrolase 1 (Homo sapiens), sequence (O94782 whole entry, looked up): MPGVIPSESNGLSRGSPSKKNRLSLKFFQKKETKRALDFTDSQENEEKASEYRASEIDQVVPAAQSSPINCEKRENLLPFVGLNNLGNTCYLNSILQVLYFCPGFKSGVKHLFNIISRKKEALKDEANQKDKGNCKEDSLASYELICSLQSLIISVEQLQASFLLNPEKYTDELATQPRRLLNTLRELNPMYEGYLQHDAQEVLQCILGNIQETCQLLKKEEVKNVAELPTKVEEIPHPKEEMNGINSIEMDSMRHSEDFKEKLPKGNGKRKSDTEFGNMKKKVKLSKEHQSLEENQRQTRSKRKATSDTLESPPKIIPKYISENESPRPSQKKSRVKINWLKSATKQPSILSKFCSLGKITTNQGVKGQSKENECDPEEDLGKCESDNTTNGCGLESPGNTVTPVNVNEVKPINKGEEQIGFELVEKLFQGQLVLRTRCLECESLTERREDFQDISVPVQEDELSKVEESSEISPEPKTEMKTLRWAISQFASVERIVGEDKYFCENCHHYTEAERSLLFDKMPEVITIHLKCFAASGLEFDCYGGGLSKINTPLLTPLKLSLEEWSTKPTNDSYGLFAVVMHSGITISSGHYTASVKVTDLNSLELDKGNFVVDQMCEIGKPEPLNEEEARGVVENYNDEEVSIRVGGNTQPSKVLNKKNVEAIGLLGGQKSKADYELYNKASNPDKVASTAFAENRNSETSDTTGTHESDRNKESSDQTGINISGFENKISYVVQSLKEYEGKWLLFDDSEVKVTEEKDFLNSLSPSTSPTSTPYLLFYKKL
phosphoglycerate mutase (Leishmania major), sequence (Q4Q090 1-553): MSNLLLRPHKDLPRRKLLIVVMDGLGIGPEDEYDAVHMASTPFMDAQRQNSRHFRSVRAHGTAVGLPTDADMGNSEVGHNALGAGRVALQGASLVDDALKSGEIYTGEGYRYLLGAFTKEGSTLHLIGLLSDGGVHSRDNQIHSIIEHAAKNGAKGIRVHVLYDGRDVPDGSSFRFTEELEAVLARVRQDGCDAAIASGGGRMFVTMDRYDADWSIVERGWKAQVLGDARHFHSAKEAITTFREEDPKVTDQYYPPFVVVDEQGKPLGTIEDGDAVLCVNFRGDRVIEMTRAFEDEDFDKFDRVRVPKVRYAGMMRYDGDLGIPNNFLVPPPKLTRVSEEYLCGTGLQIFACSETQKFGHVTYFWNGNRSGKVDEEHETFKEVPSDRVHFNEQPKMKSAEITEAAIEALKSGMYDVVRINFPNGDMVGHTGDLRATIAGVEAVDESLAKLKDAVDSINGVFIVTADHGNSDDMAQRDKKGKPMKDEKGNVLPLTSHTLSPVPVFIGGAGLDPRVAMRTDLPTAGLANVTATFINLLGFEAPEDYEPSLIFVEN
Peptidyl-prolyl cis-trans isomerase NIMA-interacting 1 (Homo sapiens), sequence (Q13526 whole entry, looked up): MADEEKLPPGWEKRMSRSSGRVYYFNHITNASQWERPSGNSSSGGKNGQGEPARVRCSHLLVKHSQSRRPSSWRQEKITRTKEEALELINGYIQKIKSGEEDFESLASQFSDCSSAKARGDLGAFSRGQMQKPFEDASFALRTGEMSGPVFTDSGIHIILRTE
DNA dC->dU-editing enzyme APOBEC-3G (Homo sapiens), sequence (Q9HC16 whole entry, looked up): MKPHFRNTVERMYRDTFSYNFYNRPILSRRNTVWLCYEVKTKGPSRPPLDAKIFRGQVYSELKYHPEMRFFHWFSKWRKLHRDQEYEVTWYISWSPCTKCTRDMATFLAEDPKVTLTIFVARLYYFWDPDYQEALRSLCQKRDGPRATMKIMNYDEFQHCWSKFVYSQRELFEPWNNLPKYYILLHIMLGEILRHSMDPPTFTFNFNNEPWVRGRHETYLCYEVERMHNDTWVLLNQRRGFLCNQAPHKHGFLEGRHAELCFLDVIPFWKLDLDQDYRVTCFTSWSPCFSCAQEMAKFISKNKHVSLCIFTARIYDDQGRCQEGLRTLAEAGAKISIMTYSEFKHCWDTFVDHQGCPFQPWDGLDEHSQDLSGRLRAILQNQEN

As for `C[C@H](N)CN1CCc2ccc(Br)cc21`, the Potency entry in [1], in experiment [2], in experiment [3], in experiment [4] and in experiment [6] was “inactive” throughout. The call in [5] was inactive. The Potency in [7] is 15.8 µM (active).

For the molecule `COc1ccc(OC)c(C(O)C(C)N)c1` (stereo not drawn), the Potency result in experiment [1], in [2], in [3], in [4], in [6] and in experiment [8] was “inactive” throughout. In addition, the Potency result in experiment [7] was “inactive”. Further, the molecule was classed as inactive in experiment [5].

`NCCCP(=O)(O)O`: the Potency result in experiment [1], in experiment [2], in [3], in experiment [4], in experiment [6] and in [8] was “inactive” throughout. In addition, the Potency result in experiment [7] is “inactive”. In addition, in experiment [5], the outcome was inactive.

As for `C[N+](C)(C)CC#CCOC(=O)Nc1cccc(Cl)c1`, the Potency entry in experiment [1], in [2], in [3], in [4], in experiment [6] and in experiment [8] was “inactive” each time. For the same molecule, the Potency result in experiment [7] was “inactive”. For the same molecule, the outcome in experiment [5] was inactive.

In the case of `CP(=O)(O)C1=CCNCC1`, the Potency result in experiment [1], in experiment [2], in experiment [3], in experiment [4], in experiment [6] and in [8] was “inactive” in each case. The Potency result in [7] was “inactive”. The outcome in experiment [5] was inactive.

Turning to `O=[N+]([O-])c1cc(O)c(O)c([N+](=O)[O-])c1`, the Potency entry in [1], in [2], in experiment [3], in experiment [4], in [6] and in experiment [7] was “inactive” throughout. Also, the call in experiment [5] and in experiment [9] was inactive.

`CC1(C(=O)O)C2CCC(O2)C1(C)C(=O)O` (stereo not drawn): the Potency entry in [1], in experiment [2], in experiment [3], in experiment [4] and in [6] was “inactive” in each case. In addition, the outcome in experiment [5] was inactive. In experiment [7], the Potency was 7.94 µM (active).

In the case of `Clc1cc(I)cc(Cl)c1NC1=NCCN1`, the Potency result in experiment [1], in [2], in experiment [3], in experiment [4], in experiment [6] and in experiment [8] was “inactive” throughout. For the same molecule, in [7], the Potency result is “inactive”. In addition, in [5], the result was inactive.

For `CCCn1c(=O)c2[nH]c(C3CCCC3)nc2n(CCCOC(=O)c2ccc(S(=O)(=O)F)cc2)c1=O`, the Potency entry in experiment [1], in experiment [2], in [3], in [4], in experiment [6] and in [8] was “inactive” in each case. Moreover, the Potency result in [7] was “inactive”. In addition, the call in [5] was inactive.

Take `N[C@@H](Cn1oc(=O)[nH]c1=O)C(=O)O`: the Potency entry in experiment [1], in experiment [2], in [3], in experiment [4], in experiment [6] and in experiment [8] was “inactive” throughout. In experiment [7], the Potency result is “inactive”. Further, the molecule was called inactive in experiment [5] and in experiment [9].

As for `N[C@@]1(C(=O)O)CC[C@@H](C(=O)O)C1`, the Potency entry in [1], in experiment [2], in [3], in experiment [4], in experiment [6] and in [8] was “inactive” each time. In addition, the Potency entry in experiment [7] is “inactive”. Moreover, the molecule was classed as inactive in experiment [5].

For the molecule `CCCCCCCCCCCCCC(=O)O[C@@H]1[C@@H](C)[C@@]2(O)[C@@H](C=C(CO)C[C@@]3(O)C(=O)C(C)=C[C@@H]23)C2C(C)(C)[C@@]21OC(C)=O` (stereo partly drawn), the Potency result in experiment [1], in [2], in [3], in experiment [4], in experiment [8] and in experiment [7] was “inactive” throughout. In addition, the call in experiment [5] was inactive.

Turning to `C[N+](C)(C)CCOC(=O)CBr`, the Potency result in experiment [1], in experiment [2], in experiment [3], in experiment [4], in experiment [6] and in [8] was “inactive” throughout. Further, in experiment [7], the Potency entry was “inactive”.

In the case of `CC(=O)NBr`, the Potency result in experiment [1], in experiment [2], in [4], in [6], in experiment [8] and in [7] was “inactive” each time. Moreover, the result in [5] was inactive.
